Assay outcomes (PubChem BioAssay)
Hits are enriched below; roughly 1.8% of the tested compounds scored in any of these assays.
LANA-H2B inh: blocks KSHV LANA binding to histone H2A/H2B | Q9QR71 | inhibition, % (no concentration beside the values) | AID 2629 | 320,000 tested, 0.6% active | cell-free LANA-H2A/H2B peptide, fluorescence polarization; in the data active = inhibition mostly above about 10%, no sharp cut-off; inactive = mostly below about 6.7%
HTR2A ag: mouse HTR2A agonism via beta-arrestin recruitment; 360,000 tested, 0.66% active; CHO-K1 mHTR2A beta-arrestin complementation, luminescence; percent of 30 µM serotonin response; P35363; activation, % at 7.6 µM;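 active = activation above a run cutoff, the mean activation of all tested compounds plus 3 SD, cut at about 14% in these data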;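 also: 0% = plate median of compound wells and 100% = 30 µM serotonin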
Rtt109 Vps75: inhibitors of Candida albicans Rtt109/Vps75 histone acetyltransferase. inhibition, % at 34.9 µM. AID 540336. 330,000 tested, 0.16% active. purified Rtt109/Vps75, ThioGlo CoA-SH fluorescence, 4 h. Q5AAJ8;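 active = inhibition of at least 50% in every replicate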
TLR9-MyD88 block: inhibitors of human TLR9-MyD88 binding. 340,000 tested, 0.21% active. CHO BLA complementation TLR9-MyD88, CCF4 FRET ratio. Q9NR96+Q99836. inhibition, % at 4.98 µM. AID 504734;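 active = inhibition above the mean over all tested compounds plus 3 SD, cut at about 21% in these data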;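 also: 0% = DMSO only wells and 100% = clavulanate BLA inhibitor control wells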
NOD2-RIPK2 inh: NOD2-RIPK2 protein interaction inhibition. O43353. CHO BLA complementation NOD2-RIPK2, CCF4 ratio. inhibition, % at 4.98 µM. 360,000 tested, 0.38% active. AID 624267; in the data active = inhibition above about 21%;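 also: 0% = vehicle only and 100% = reference blocker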
TLR4 MyD88 comp: inhibitors of human TLR4-MyD88 binding. 200,000 tested, 0.18% active. O00206+Q99836. HeLa CL3-4 TLR4/MyD88 BLA complementation, FRET ratio. inhibition, % at 8.4 µM; in the data active = inhibition above about 25%;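 also: 0% = vehicle and 100% = reference inhibitor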
Target sequence (O00206 whole entry, looked up): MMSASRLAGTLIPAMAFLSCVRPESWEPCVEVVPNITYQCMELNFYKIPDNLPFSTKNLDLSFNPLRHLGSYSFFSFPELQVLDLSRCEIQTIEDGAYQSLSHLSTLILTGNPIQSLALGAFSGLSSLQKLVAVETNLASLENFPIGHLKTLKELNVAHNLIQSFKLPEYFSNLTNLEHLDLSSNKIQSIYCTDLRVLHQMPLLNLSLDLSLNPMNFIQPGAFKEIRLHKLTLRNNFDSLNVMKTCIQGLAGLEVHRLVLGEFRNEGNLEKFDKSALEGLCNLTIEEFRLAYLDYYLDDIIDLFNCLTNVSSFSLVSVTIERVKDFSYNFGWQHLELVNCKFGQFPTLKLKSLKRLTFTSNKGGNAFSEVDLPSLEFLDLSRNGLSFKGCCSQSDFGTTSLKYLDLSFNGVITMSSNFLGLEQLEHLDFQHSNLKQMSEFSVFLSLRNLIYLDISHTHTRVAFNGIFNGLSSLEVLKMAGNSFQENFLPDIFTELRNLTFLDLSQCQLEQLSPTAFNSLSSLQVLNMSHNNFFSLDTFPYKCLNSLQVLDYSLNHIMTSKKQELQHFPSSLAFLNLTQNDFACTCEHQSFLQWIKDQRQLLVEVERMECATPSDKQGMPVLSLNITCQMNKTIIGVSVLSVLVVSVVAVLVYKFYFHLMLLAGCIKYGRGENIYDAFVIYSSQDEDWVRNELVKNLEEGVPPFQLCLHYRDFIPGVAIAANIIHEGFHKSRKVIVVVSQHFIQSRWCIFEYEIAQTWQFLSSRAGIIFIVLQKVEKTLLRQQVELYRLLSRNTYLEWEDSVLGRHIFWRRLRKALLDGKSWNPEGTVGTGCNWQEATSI
Target sequence (Q99836 whole entry, looked up): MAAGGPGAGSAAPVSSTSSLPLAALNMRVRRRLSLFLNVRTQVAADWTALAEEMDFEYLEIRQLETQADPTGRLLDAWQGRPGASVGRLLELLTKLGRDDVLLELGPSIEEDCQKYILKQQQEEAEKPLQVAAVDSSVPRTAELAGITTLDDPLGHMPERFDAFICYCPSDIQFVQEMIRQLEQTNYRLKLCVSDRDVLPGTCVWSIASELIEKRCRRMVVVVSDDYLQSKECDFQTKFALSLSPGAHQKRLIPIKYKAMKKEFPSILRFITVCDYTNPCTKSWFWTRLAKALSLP
An asterisk follows results filed as active; u = inconclusive; x = not tested or not shown; + = active, no number; ! = not active in a repeat.

SMILES	LANA-H2B inh	HTR2A ag	Rtt109 Vps75	TLR9-MyD88 block	NOD2-RIPK2 inh	TLR4 MyD88 comp
CCn1c(O)c(/C=C2\C=Nc3ccccc32)sc1=O	14*	-6	3	10	0	3
COc1cc(C2(C)SCCCS2)cc(OC)c1OC	x	-5	x	x	1	x
O=C(/C=C/c1ccccc1)c1ccc2c(c1)OCO2	-3	9	x	6	-8	x
CCOC(=O)C1CCN(Cc2ccc(OC)cc2OC)CC1	-10	2	u	2	-4	-1
Cc1ccc(-n2nc3c(c2NC(=O)c2ccc(F)c(F)c2)CS(=O)(=O)C3)cc1	109*	-5	0	-7	4	x
Cn1c(N)c(C(=O)CSc2nnc(-c3cccs3)n2C2CC2)c(=O)[nH]c1=O	x	-11	x	10	-2	x
O=C(NCCc1ccc(Cl)cc1)C1CCC(=O)N1Cc1ccccc1Cl (stereo unspecified)	13*	2	1	1	5	3
CCOC(=O)C1(C)CCN1C(=O)c1cc(OC)ccc1Br (stereo unspecified)	x	0	x	x	-20	x
CCC(=O)N1CCCC(C)(C(=O)NS(=O)(=O)c2cccs2)C1 (stereo unspecified)	x	7	x	x	-3	x
Cc1ccc(OCC(=O)OCCN2C(=O)c3ccccc3C2=O)cc1C	19*	1	3	-1	-4	-8
CCC(C)C(=O)Nc1ccc([N+](=O)[O-])cc1OC (stereo unspecified)	0	3	0	11	-8	4
CCC(c1nnnn1-c1ccc2c(c1)OCCO2)N1CCN(CC)CC1 (stereo unspecified)	x	2	x	x	-1	x
COc1cc(NC(=O)C(Cc2ccccc2)n2cccc2)cc(OC)c1 (stereo unspecified)	2	-5	52*	3	-21	x
CN(C(=O)COc1ccc(Cl)cc1Br)C1CCCCC1	53*	1	5	3	1	x
Cc1ccc(NC(=O)c2ccc(Cl)c(N3C(=O)C=CC3=O)c2)cc1	-2	-3	-2	18	51*	19
O=C(C[n+]1ccc(C(=O)c2ccccc2)cc1)Nc1cccc([N+](=O)[O-])c1	x	-1	x	x	-1	x
COc1cccc(C2c3[nH]c4ccccc4c3C[C@H]3C(=O)N(CCCCCO)CC(=O)N23)c1 (stereo partly specified)	-2	5	-6	-3	-6	x
CC(NC(=O)Cn1ncc(Cl)c(Cl)c1=O)C12CC3CC(CC(C3)C1)C2 (stereo unspecified)	4	-7	-29	23*	66*	21
O=C(Nc1ccc2oc(-c3ccncc3)nc2c1)c1ccc2c(c1)OCCO2	-8	-1	57*	1	-1	x
CC(=O)Oc1ccc(C(=O)Nn2cnnc2)cc1	18*	2	-5	-3	-18	-9
Cc1ccc(S(=O)(=O)CCC(=O)OCC(=O)NC(C)c2ccc(F)cc2)cc1 (stereo unspecified)	4	0	-1	-12	-3	x
CC(C)CC1OC(C(C)C)Cc2[nH]c(=S)[nH]c(=O)c21 (stereo unspecified)	x	-3	x	x	11	x
COc1cccc(/C=C2/Sc3ccc(C(=O)NCCCN4CCCC4)cc3NC2=O)c1	-2	-13	60*	4	-6	x
Cc1cc(N)c2cc(NC(=O)/C=C/c3ccccc3Cl)ccc2n1	2	-4	90*	0	-4	x
CC(=O)Nc1ccc(NC(=O)CSc2nnc(-c3ccco3)o2)cc1	20*	0	-3	-4	-1	-11
SMILES	LANA-H2B inh	HTR2A ag	Rtt109 Vps75	TLR9-MyD88 block	NOD2-RIPK2 inh	TLR4 MyD88 comp
CCCCN(C(=O)CCCc1nc2ccccc2s1)c1c(N)n(CC(C)C)c(=O)[nH]c1=O	176*	-1	2	1	-11	x
O=C(NCc1ccco1)c1ccc2sc([C@H]3C[C@H](O)[C@@H](CO)O3)nc2c1	x	5	x	x	10	x
CSc1ccc(CN2CCC(CO)(Cc3ccc(Cl)cc3)CC2)cc1	-13	8	5	7	-3	18
Cc1cccc(-n2ncc3c2CCCC3NC(=O)C2=CC(=O)CC(C)(C)O2)c1C (stereo unspecified)	-3	5	-1	3	-3	x
O=C1CC(=O)C(n2cncn2)C(c2cccc(Cl)c2)C1 (stereo unspecified)	16*	-1	25	-2	-5	7
Cc1ccc(C(=O)COC(=O)CSc2cccc3cccnc23)c(C)c1	17*	0	5	-12	5	-9
